An excerpt weighted towards active compounds, which were near 3% of everything screened.
MITF act: activators of MITF-driven TRPM1 promoter activity in SK-MEL-5 cells. hit rate 0.75% among 300,000. activation, % at 12.5 µM. SK-MEL-5 TRPM1-promoter luciferase, 24 h; % of positive control, neutral wells = 0;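 active = mean activation of at least 80% with every replicate also reaching 80%; inconclusive = mean reaches 80% but some replicate falls short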
esBAF inh: SWI/SNF esBAF complex inhibition | mouse ES cells, Bmi1-luciferase knock-in reporter, 24 h; 100% = twice the neutral-well signal | reporter increase, % at 12.5 µM | hit rate 2% among 350,000; in the data active = activation above about 40%; inconclusive = no clear call, values can overlap the other calls;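 also: a rise in the Bmi1 reporter signal indicates esBAF inhibition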
Wnt bcat act: Wnt/beta-catenin pathway activation. activation, % at 9.35 µM. Wnt/beta-catenin reporter cell assay, activator, plate reader. hit rate 1.2% among 300,000; in the data active = activation above about 30%, passing the limit was not always enough; inconclusive = no clear call, values can overlap the other calls
C2C12 statin: suppression of simvastatin myotoxicity. rescue of ATP level, % at 7.49 µM. C2C12 myotubes + simvastatin, ATP luminescence, 48 h; scaled: DMSO 0, geranylgeraniol control 100. hit rate 0.78% among 330,000;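 active = mean ATP rescue above about 67%, or every replicate alone reaching that limit, limit read from the data, passing the limit was not always enough; inconclusive = no clear call, values can overlap the other calls; inactive = mean under the limit and some replicate under it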;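 also: myotubes were challenged with 10 µM simvastatin during compound exposure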
Numbers stand for hits; . = inactive; ? = inconclusive; / = no result shown; ! = not active in a repeat.

SMILES	MITF act	esBAF inh	Wnt bcat act	C2C12 statin
Cc1ccc(O)c(CNc2cccc3cccnc23)c1	.	/	.	/
COc1ccc2oc(C(=O)C3CC3)c(N)c2c1	.	67	.	.
C[C@H]1CCCCO[C@H](CN(C)Cc2ccc(Cl)c(Cl)c2)[C@@H](C)CN([C@@H](C)CO)C(=O)c2cc(NS(C)(=O)=O)ccc2O1	/	.	/	.
C[C@H](CO)N1C[C@H](C)[C@H](CN(C)Cc2ccc(-c3ccccc3)cc2)Oc2ncc(C#C[C@@H](C)O)cc2C1=O	/	.	/	.
COc1ccc(S(=O)(=O)N(C)C[C@@H]2OCCCC[C@@H](C)Oc3ccc(NC(=O)C4CCCCC4)cc3C(=O)N([C@H](C)CO)C[C@H]2C)cc1	/	.	/	/
CCC(=O)N1CCc2cc(-c3csc(NC(=O)c4ccco4)n3)ccc21	.	45	.	.
COCC(=O)N1C[C@H](C)[C@@H](OC)CN(C)C(=O)c2cc(NC(=O)Nc3ccccc3)ccc2OC[C@@H]1C	/	.	/	.
COc1ccc2c(c1OC)C(=O)N(c1ccc(C)cc1)C2	/	.	44	.
CNC(=O)c1ccsc1NC(=O)c1sc2ccccc2c1Cl	.	43	?	.
CC(C)NC(=O)N(C)C[C@H]1Oc2ncc(-c3cncnc3)cc2C(=O)N([C@H](C)CO)C[C@H]1C	/	.	/	.
O=C(N/N=C/c1ccc2c(c1)OCO2)c1ccccn1	.	.	.	.
COCCNC(=O)Nc1ccc2nc(-c3cccs3)c(-c3cccs3)nc2c1	.	.	.	125
O=C(/C=C/c1ccc(OC2CSC2)cc1)c1ccccc1	.	?	38.5	.
COC(=O)C[C@H]1CC[C@H]2[C@@H](COc3ccc(NC(=O)c4cnccn4)cc3C(=O)N2C)O1	/	.	/	.
CC(C)(C)C(=O)[C@H]1[C@H](c2ccccc2)[C@@]2(N=C(c3ccccc3)OC2=O)C2c3ccccc3C=NN21 (some centres undefined)	/	47	.	.
Cc1cc(C)c2nc(N3CCN(C(=O)c4cccs4)CC3)sc2c1	.	/	.	/
Cc1cc(S(=O)(=O)NC2CCCCC2)ccc1OCC(=O)N1CCOCC1	.	/	.	/
Cc1ccc(-c2nc3ccccc3[nH]2)cc1NC(=O)/C=C/c1ccco1	.	.	/	.
N/C(=N\OC(=O)c1ccco1)c1ccccc1	94.8	?	35.6	.
CC(=O)COc1ccc2c3c(c(=O)oc2c1C)CCCCC3	.	45	/	.
Cc1cc(C)n(-c2cc(C(C)(C)C)nc3c(-c4ccccc4)cnn23)n1	121	/	56	/
CC(/C=N/NC(=O)c1ccccc1F)=C\c1ccccc1	99.3	.	.	.
COc1ccc(NC(=O)O/N=C/c2ccc(N(C)C)cc2)cc1	.	.	.	.
Cc1noc(C)c1NC(=O)Nc1ccc2c(c1)CC(=O)N([C@@H](C)CO)C[C@H](C)[C@H](CN(C)C(=O)Nc1ccc(F)cc1)O2	/	.	/	.
COc1cc(OC)cc(-n2nnnc2SCC(=O)Nc2nc3c(s2)CCCC3)c1	.	/	/	/
SMILES	MITF act	esBAF inh	Wnt bcat act	C2C12 statin
Cc1cccc2sc(NC(=O)CN(C)S(=O)(=O)c3cccs3)nc12	.	/	/	/
O=C(NCC[C@@H]1CC[C@H](NC(=O)C2CCCCC2)[C@H](CO)O1)c1cc(Cl)cc(Cl)c1	/	.	/	.
Cc1cc(OCc2nc(-c3ccc(NC(=O)c4cccnc4)cc3)no2)ccc1Cl	.	.	/	.
O=C(CNC(=O)c1cnccc1C(F)(F)F)c1cccc(Cl)c1	.	.	.	78
Cc1ccc(SCCSc2nc(N)cc(=O)[nH]2)cc1	/	.	.	.
CCOCCCNc1nc2c(-c3ccccc3)nnn2c2ccccc12	.	.	.	88.3
Cc1ccc(NC(=O)Nc2ccc(F)cc2)nc1	82	/	/	/
CCCCCOc1ccc(CSc2n[nH]c(C)n2)cc1	.	/	.	/
Cc1noc(C)c1S(=O)(=O)N1CCC(C(=O)N2CCN(c3ccccc3Cl)CC2)CC1	.	.	.	137
C[C@@H]1CN([C@@H](C)CO)C(=O)Cc2cc(NC(=O)Cc3cn(C)c4ccccc34)ccc2O[C@H]1CN(C)S(=O)(=O)c1cn(C)cn1	/	.	/	.
C[C@@H]1CN([C@@H](C)CO)C(=O)c2cccc(N(C)C)c2O[C@@H]1CN(C)Cc1ccc(-c2ccccc2)cc1	/	.	/	.
CCC(C)(C)C1CCc2[nH]nc(C(=O)NN)c2C1 (centres undefined)	/	/	.	/
O=C(NCC[C@H]1CC[C@H](NS(=O)(=O)c2ccccc2)[C@H](CO)O1)c1ccccc1F	/	.	/	.
COc1ccc(NC(=O)N(C)C[C@H]2Oc3ccc(NS(=O)(=O)c4cccs4)cc3CC(=O)N([C@H](C)CO)C[C@@H]2C)cc1	/	.	/	.
O=C(NCc1ccccn1)Nc1ccc2c(c1)OCO2	.	51	.	.
O=C(COc1ccc(Cl)cc1Cl)OCn1nnc2ccccc2c1=O	.	/	.	/
O=C1/C(=C\c2ccsc2)N2CCC1CC2	.	.	33	.
Cc1ccc(S(=O)(=O)N(C)C[C@@H]2OCCCC[C@H](C)Oc3ccc(N(C)C)cc3C(=O)N([C@H](C)CO)C[C@H]2C)cc1	/	.	/	.
CC(C)Cn1c(NCCO)nc2ccccc21	.	.	.	93
COc1ccc(-c2cn3nc(C)c(C)nc3n2)cc1OC	?	47	?	.
CO[C@H]1CN(C)C(=O)c2cc(NC(=O)c3cc(C)on3)ccc2OC[C@H](C)N(C)C[C@@H]1C	/	.	/	.
Cc1ccccc1Nc1nc(N)nc(CSc2ccc(F)cc2)n1	89	?	.	.
CN(C)c1ccc(C(=O)/C=C/c2ccccc2)cc1	?	68	/	.
CCCCCCC#Cc1ccc2c(c1)COc1c3ccccc3nn1-2	84	.	.	.
O=C(O)c1ccc2c(c1)OCCCO2	.	.	.	.
SMILES	MITF act	esBAF inh	Wnt bcat act	C2C12 statin
C[C@@H]1CN([C@H](C)CO)C(=O)c2cc(NS(=O)(=O)c3ccc(Cl)cc3)ccc2O[C@@H]1CN(C)S(C)(=O)=O	/	.	/	/
C[C@@H]1CN([C@H](C)CO)C(=O)c2cc(NC(=O)Nc3cccc4ccccc34)ccc2O[C@@H](C)CCCCO[C@@H]1CN(C)CC1CCCCC1	/	.	/	/
C[C@@H]1CN([C@H](C)CO)C(=O)Cc2cc(NC(=O)Cn3cnnn3)ccc2O[C@@H]1CN(C)C(=O)Nc1cccc2ccccc12	/	.	/	.
COc1ccccc1N1CCN(c2ccc3ccccc3n2)CC1	108	.	.	.
Cc1ccc(OCCCn2c(CO)nc3ccccc32)cc1	.	.	.	134
COc1ccc(C2=Nc3ccccc3OC2)cc1	.	64	.	.
O=C(Nc1ccc(CSc2ccccc2)cc1)c1ccco1	.	52	.	.
O=[N+]([O-])c1ccc2nc(N3CCCC3)sc2c1	?	79	.	.
O=C(Cc1nc2ccccc2[nH]1)c1ccc(Cl)cc1	.	.	.	.
N#Cc1ccccc1OCC(=O)N1N=C(c2cccs2)CC1c1ccco1 (centres undefined)	.	70	.	.

Compound activity from PubChem BioAssay.
